# Shiga toxin inh – blocks Shiga toxin action in Vero cells. inhibition, % at 38.7 µM. hit rate 9.2% among 290,000. Vero cells, Shiga toxin protein synthesis inhibition reporter. AID 2315; in the data active = inhibition mostly above about 28%, no sharp cut-off; inactive = mostly below about 43%; note: 0% is about no effect
# LmPK inh – LmPK (Leishmania mexicana) enzyme inhibition | Q27686 | purified LmPK, Kinase-Glo ATP luminescence, 1 h | Potency, µM (top dose mostly 57.5 µM), for the others: at the top dose activity change, negative = inhibition, actives largely listed as inhibitors | hit rate 0.37% among 290,000; note: potency is the fitted concentration of half-maximal effect; % is set by controls: 0 for no effect and ±100 for the full control effect
# Target sequence (Q27686 whole entry, looked up): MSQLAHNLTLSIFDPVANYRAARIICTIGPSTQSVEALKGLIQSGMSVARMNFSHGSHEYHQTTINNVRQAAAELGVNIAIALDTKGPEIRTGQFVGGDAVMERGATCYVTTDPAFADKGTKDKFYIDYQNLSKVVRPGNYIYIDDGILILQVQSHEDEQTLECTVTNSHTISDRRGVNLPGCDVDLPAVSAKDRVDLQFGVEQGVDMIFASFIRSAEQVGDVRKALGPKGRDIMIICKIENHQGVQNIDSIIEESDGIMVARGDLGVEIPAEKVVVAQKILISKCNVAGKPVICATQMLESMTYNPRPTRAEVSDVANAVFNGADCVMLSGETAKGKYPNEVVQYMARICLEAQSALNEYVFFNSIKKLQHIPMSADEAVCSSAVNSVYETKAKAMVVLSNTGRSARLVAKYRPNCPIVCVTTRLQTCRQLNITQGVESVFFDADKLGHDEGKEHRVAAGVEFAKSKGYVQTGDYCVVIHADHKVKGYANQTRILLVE
#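 Purified LmPK (0.1 nM) converted ADP (0.1 mM) to ATP with PEP (0.5 mM) in imidazole buffer pH 7.2 with KCl and MgCl2, 1 h at room temperature. ATP was read by Kinase-Glo luminescence; data normalized to uninhibited and no-enzyme controls.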
# Tb PYK inh – blocks Trypanosoma brucei pyruvate kinase; Q57TT1; TbPYK enzyme, Kinase-Glo Plus ATP luminescence, 45 min; Potency, µM (titrated, usually from 76.8 µM), for the others: top-dose activity, negative = inhibition, most hits filed as inhibitors; hit rate 0.12% among 410,000; AID 624173; note: potency is the fitted concentration of half-maximal effect; % is set by controls: 0 for no effect and ±100 for the full control effect; nearly all actives have a fitted effect of over 50% in size
#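 Luminescence from Kinase-Glo Plus, added after a 45-minute room-temperature reaction, served as the end-point read-out. The enzyme and substrate were preincubated with compound before ADP (130 uM final) initiated turnover. Concentration-effect curves came from normalized qHTS data.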
# Sm TGR inh – inhibitors of Schistosoma mansoni thioredoxin glutathione reductase; purified TGR, DTNB reduction, TNB absorbance 405 nm; Potency, µM (titrated, usually from 114 µM), inactives show at the highest dose activity change, negative = inhibition, most hits filed as inhibitors; hit rate 3% among 360,000; AID 485364; note: potency is the fitted concentration of half-maximal effect; % is set by controls: 0 for no effect and ±100 for the full control effect; nearly all actives have a fitted effect of over 60% in size
#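 TGR 20 nM + NADPH 100 uM (dispensed conc.), cpd preinc 15 min RT; start with NADPH (500 uM addition) then DTNB (15 mM addition). Kinetic TNB absorbance, 405 nm filter. Four-parameter Hill fit across titration.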
# FBPA Giardia inh – blocks Giardia fructose-bisphosphate aldolase activity; Potency, µM (highest dose often 59.6 µM), for inactives: at the top dose activity, negative = inhibition, usual class: inhibitors; purified Giardia FBPA; hit rate 0.71% among 290,000; note: potency is the fitted concentration of half-maximal effect; % is set by controls: 0 for no effect and ±100 for the full control effect; nearly all actives have a fitted effect of over 55% in size
#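 Giardia FBPA (40 nM reagent) was preincubated 10 min at RT with compound (up to 57.5 uM final), then substrate plus GAPDH/TPI/NAD/arsenate coupling system with diaphorase/resazurin was added; resorufin fluorescence (525/598 nm) was read after 20 min.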
# Cycloheximide cs – counter-screen hit for Shiga toxin inhibitors, cycloheximide | hit rate 12% among 300,000 | max response, % | AID 2314 | cell reporter, cycloheximide protein synthesis inhibition counterscreen; in the data active = max response mostly above about 13%, no sharp cut-off; inactive = mostly below about 14%; note: read at 38.3 µM for the half of the compounds with a filed dose; 0% is about no effect
# Numbers without * were called inactive; ? = inconclusive; / = not tested or not shown; [ ] = dose if it differs, or a comment. The full list was thinned out, with hits kept by preference. Unless noted, calls come from the whole dose curve; as a rule, active = well fitted curve in the direction sought with a large enough effect; inconclusive = small, poorly fitted or top-dose-only effect, or another doubt; inactive = no such curve, though single readings can be large; an effect the other way counts as inactive or inconclusive.
SMILES,Shiga toxin inh,LmPK inh,Tb PYK inh,Sm TGR inh,FBPA Giardia inh,Cycloheximide cs
O=C1C=C(Nc2ccccc2)C(=O)c2ccccc21,81*,?,-10%,-2%,?,48*
CC1CCC(C(=O)NC(C(=O)NCCc2ccc(S(N)(=O)=O)cc2)C(C)C)CC1 (stereo not drawn),2,8%,4%,1%,13%,-3
CC12CC(NC(=O)N1c1cccc(C(=O)N3CCCCC3)c1)c1ccccc1O2 (stereo not drawn),-14,-11%,-4%,0%,/,-1
NS(=O)(=O)C#Cc1ccccc1,15*,/,/,/,9%,26*
CCCCN(C)S(=O)(=O)c1ccc(C(=O)Nc2ccc(-c3nc4ccc(C)cc4s3)cc2)cc1,/,/,-1%,10%,/,/
Cc1ccc(-c2cc(C(F)F)nc(NCc3cccs3)n2)cc1,9,-1%,13%,1%,-1%,0
O=C(Cc1cccs1)N/N=C/c1ccccn1,39*,0%,-1%,0%,?,27*
O=C(NCc1ccco1)C(Cc1ccccc1)N1C(=O)C2C3C=CC(C3)C2C1=O (stereo not drawn),28,1%,-13%,22µM*,3%,-1
Nc1ccc2ncccc2c1,136*,-10%,-28%,-4%,2.2µM*,48*
Cc1ccccc1Nc1nc(N)nc(CSc2nnnn2C)n1,118*,-8%,3%,1%,-4%,48*
CC(C)Cc1nc2oc3c(NCc4cccnc4)ncnc3c2c2c1CCC2,-19,0%,/,0%,13%,-2
COc1cccc(C(=O)O/N=C(\N)c2ccccn2)c1,-15,14µM*,?,9%,11%,-9
C/C(=N\NC(=O)c1cc2ccccc2cc1O)c1ccccn1,27,-25%,-20%,-7%,/,25*
c1csc(CSc2nc3ccccc3s2)c1,136*,-15%,-12%,0%,-3%,34*
CCCN(CC(=O)Nc1ccccc1C)C(=O)c1ccc(S(=O)(=O)N2CCC(C)CC2)cc1,/,/,-22%,0%,/,/
Cc1ccc(NC(=O)c2ncc(Cl)c(Cl)c2Cl)cc1C,61,3%,0%,2%,4%,40*
S=C(Nc1ccc(Cl)cc1)N1CCN(Cc2ccccc2)CC1,-19,-1%,-6%,-8%[57.1 µM],5%,-1
CCCOc1ccc(N2C(=O)CC(N(CCc3ccc(OC)c(OC)c3)C(=S)Nc3ccccc3)C2=O)cc1 (stereo not drawn),16,0%,-9%,-10%,-9%,13
CC(=O)Nc1ccc(C(=O)N/N=C/c2ccccc2OC(=O)c2ccc(Cl)cc2)cc1,-9,2%,-1%,1%,-15%,23
COc1ccccc1-c1nn(CCC(=O)Nc2cccc(C(C)=O)c2)c2nc(C)cc(C)c12,/,/,1%,12%,/,/
CCOc1ccc(-c2cc(C(=O)NCCc3ccc(OC)c(OC)c3)[nH]n2)cc1,/,/,6%,2%,/,/
CCc1ccc(NC(=O)c2ccc(NC(=O)C3CCCO3)cc2)cc1 (stereo not drawn),56*,-14%,2%,?,12%,14*
CC/C(=N\NC(=O)c1ccoc1C)c1ccc(C)o1,149*,-6%,-5%,-2%,-3%,82*
CCOC(=O)N1CCN(C(=O)c2cc(COc3ccc(F)cc3F)on2)CC1,88*,-7%,-3%,-26%,/,49*
COc1ccc(-c2noc(CCc3ccccc3)n2)cc1,88*,-1%,0%,9%,-4%,23*
SMILES,Shiga toxin inh,LmPK inh,Tb PYK inh,Sm TGR inh,FBPA Giardia inh,Cycloheximide cs
O=[N+]([O-])c1cccc(S(=O)(=O)NC2CC3CCC2C3)c1 (stereo not drawn),/,14%,1%,0%,6%,-1
O=C(Nc1ccccc1)Nc1ncc([N+](=O)[O-])s1,77*,?,-15%,5%,-3%,35*
Cc1cc(=O)oc2c(O)c(O)ccc12,/,/,-13%,/,7.1µM*,/
COc1ccc2c(c1)CCc1c(C(=O)N3CCCc4ccccc43)noc1-2,36,-2%,-2%,-20%,-6%,27*
COc1ccccc1N1C(=O)CC(Sc2nccc(C)n2)C1=O (stereo not drawn),-23,-8%,8%,?,-1%,4
Cc1cccc2sc(NNC(=O)c3ccc4c(c3)OCCO4)nc12,76,0%,-21%,-8%,-16%,12
CSc1oc(-c2ccc(F)cc2)nc1S(=O)(=O)c1ccc(Br)cc1,/,/,1%,8%,/,/
Cc1ccc(/C(N)=N/OC(=O)c2cccs2)cc1,37*,?,5%,-19%,1%,39*
O=C(NCc1cccnc1)c1ccc(COc2ccccc2Cl)o1,-15,1%,-3%,-1%,1%,-5
O=C(/C=C/c1nc2ccccc2s1)N1CCCCCC1,53*,-2%,3%,2%,5%,35*
Cc1cccc(C)c1NC(=S)/N=C/N(C)C,26,-1%,-16%,/,-2%,-2
CCOC(=O)c1c(Nc2ccc(C)cc2)nnc(-c2ccccc2)c1-c1ccccc1,/,/,-3%,8%,/,/
COc1ccc(S(=O)(=O)Nc2cccc(-c3ccc(N4CCCCCC4)nn3)c2)c(OC)c1,60*,-7%,-24%,0%,/,53*
COc1ccc(/C=C/C(=O)N2CCCc3ccccc32)c(OC)c1,47,0%,0%,9%,-8%,14*
Cc1cc(C)n2c(SCCC(C)C)nnc2n1,89,1%,-1%,2%,9%,19*
O=C(NCCCO)C(=O)Nc1cc2c3c(c1)CCC(=O)N3CCC2,2,-3%,-17%,-6%,11%,-2
O=C(NCCc1ccccc1)c1ccc(Cn2c(SCc3cccc(F)c3)nc3cccnc32)cc1,/,/,2%,-5%,/,/
Cc1cc(C(=O)COC(=O)c2n[nH]c(=O)c3ccccc23)c(C)n1C,/,/,3%,-29%,/,/
CCCSc1nnc(NC(=O)c2cc(=O)c3ccccc3o2)s1,/,/,3%,-6%,/,/
COc1cc(/C=N/N=C2/NC(=O)C(CC(=O)O)S2)ccc1OCc1ccc(Cl)cc1 (stereo not drawn),38,?,18µM*,-10%,7%,20*
CSc1nc(N2CCCC2)c2c(c1C#N)CC(C)(C)OC2,-5,3%,-1%,5%,-3%,2
Cc1ccc2nc(-c3ccc(NC(=O)c4ccco4)cc3)[nH]c2c1,75*,-3%,-6%,-31%,-15%,39*
O=C(c1ccco1)N1CCC2(CCCN(C(c3ccccc3)c3ccccc3)C2)CC1,/,/,-1%,/,5%,/
O=C(OCc1ccccn1)c1ccc(COc2ccccc2Cl)o1,34,-2%,1%,8%,/,30*

# Screens (PubChem)
